# Screens (PubChem)
# GIRK2 activator: activators of NPY4-receptor-primed GIRK2 channels, summary, cell-based, HEK293, thallium flux | G protein-activated inward rectifier potassium channel 2 (Homo sapiens), P48051 | HEK293 GIRK2/NPY4 cells, thallium flux fluorescence | activation (% efficacy), % for hits at 37.5 µM | 34,000 tested, under 10 active;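 active means primary screen hit, no activity in plain HEK293 cells, and in GIRK2-only cells above 5% efficacy rising with concentration; inactive means the rest, including fluorescent compounds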;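 further: efficacy is normalized control-subtracted fluorescence 15 s after thallium addition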
# Target sequence (P48051 whole entry, looked up): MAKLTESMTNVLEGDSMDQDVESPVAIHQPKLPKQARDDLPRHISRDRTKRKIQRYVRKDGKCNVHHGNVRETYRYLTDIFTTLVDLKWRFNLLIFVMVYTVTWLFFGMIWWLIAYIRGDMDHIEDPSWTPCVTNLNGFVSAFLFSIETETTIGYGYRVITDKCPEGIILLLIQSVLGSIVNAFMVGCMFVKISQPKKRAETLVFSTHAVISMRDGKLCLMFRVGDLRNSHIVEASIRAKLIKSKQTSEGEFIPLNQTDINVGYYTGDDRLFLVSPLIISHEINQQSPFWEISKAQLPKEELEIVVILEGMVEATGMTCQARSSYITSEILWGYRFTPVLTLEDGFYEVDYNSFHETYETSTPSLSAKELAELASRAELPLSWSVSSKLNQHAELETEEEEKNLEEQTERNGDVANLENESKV
# GluA2 TARP mod: modulators of GluA2-stargazin AMPA receptor complexes, primary screen, cell-based, membrane potential dye | AID 1259245, 2017 | calls only at 30 µM | 40,000 compounds, 3.5% hits | HEK293 GluA2+stargazin, membrane potential dye (FDSS), glutamate EC50; hits were called plate by plate, in both directions | Voltage-dependent calcium channel gamma-2 subunit (Mus musculus) + Glutamate receptor 2 …;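 active means any of four per-well response measures lying three or more SD from its plate-wide compound average, in either direction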
# * hit, by the source's call; i = inactive; x = not tested or not shown; + = active, no number. The sample as a whole holds a higher share of hits than the screen did.
SMILES,GIRK2 activator,GluA2 TARP mod
COc1ccc(NC(=O)NC2CCCCC2)cc1N1CCCC1=O,i,i
CCn1nccc1C(=O)Nc1ccc2c(c1)OCCO2,i,i
CC(NC(=O)CCc1csc(NC(=O)c2cccs2)n1)c1ccccc1 (configuration not stated),i,i
O=S(=O)(/C=C/c1ccccc1)N1CCN(c2ccc3nnc(-c4ccco4)n3n2)CC1,i,+
COc1ccc2nc(N(Cc3ccco3)C(=O)C3CC3)sc2c1,x,i
Cc1ccc(C(=O)N2CCN(c3nc(C)cc(N4CCCC4)n3)CC2)cc1,x,+
COc1ccccc1Oc1coc2c3c(ccc2c1=O)OCN(C1CC1)C3,i,i
CCc1c(C)nc(SCC(=O)Nc2cc(C(F)(F)F)ccc2Cl)[nH]c1=O,x,+
COc1cccc(C(CNC(=O)c2ccc([N+](=O)[O-])cc2)N2CCOCC2)c1 (configuration not stated),i,i
Cc1cccn2c(=O)c(C=NCCO)c(NCc3ccco3)nc12,x,+
CC(C)c1ccc(CC(=O)N(Cc2cccnc2)c2nc3ccc(F)cc3s2)cc1,i,i
Cn1c(C2CC(=O)N(CCc3ccccc3)C2)nc2ccccc21 (configuration not stated),x,i
O=c1nc(SCc2ccc(Cl)cc2Cl)c2c(n1CC1CCCO1)CCC2 (configuration not stated),i,i
CCOC(=O)c1csc(NC(=O)c2ccc(=O)n(Cc3cccc(F)c3)n2)n1,i,+
NC(=O)CSc1nc(-c2ccccc2)c(NC(=O)CCc2ccccc2)s1,i,+
COCCn1c(C(=O)Nc2ccc(F)c(Cl)c2)cc2c(=O)n(C)c(=O)n(C)c21,i,+
CC(C(=O)Nc1nc2ccccc2s1)N1C(=O)c2ccccc2S1(=O)=O (configuration not stated),x,+
CCN1CC(c2nc3ccccc3n2Cc2ccccc2)CC1=O (configuration not stated),x,i
Cc1ccc(-c2cc(=O)n(CC(=O)Nc3ccc(C(C)C)cc3)cn2)cc1,i,i
COc1ccccc1CNC(=O)C1CCN(c2ccc(-c3ccc(F)cc3)nn2)CC1,i,i
O=C(Nc1ccc(F)c(C(F)(F)F)c1)C1CN(C(=O)c2cccs2)C1,i,i
COc1cccc(C(=O)Nc2ccc3c(c2)N(C(=O)c2ccco2)CC3)c1OC,i,i
Cc1ccccc1C(=O)NCC(O)(c1ccccc1)C1CC1 (configuration not stated),x,i
Cc1cc(-c2nnc(NC(=O)c3ccc(C(C)(C)C)cc3)o2)nn1C,i,i
O=C(Nc1ccc2c(c1)CCCN2C(=O)c1ccccc1)c1ccc2c(c1)OCO2,x,i
SMILES,GIRK2 activator,GluA2 TARP mod
CCCNC(=O)C(=O)Nc1cc(N2CCCS2(=O)=O)ccc1OC,i,i
CCOc1ccc(-n2nnnc2CN2CCN(C(=O)c3c(F)cccc3Cl)CC2)cc1,i,+
COc1ccc(S(=O)(=O)N(C)CCCC(=O)O)cc1N(C)S(=O)(=O)c1ccccc1,x,i
CCOC(=O)N1CCN(C(=O)CSc2ncc(CO)n2Cc2ccc(C)cc2)CC1,i,i
O=C(Nc1c2c(nn1-c1ccccc1)CS(=O)(=O)C2)C(=O)N1CCCC1,i,+
O=C(Cn1cnc(-c2cccs2)cc1=O)NCc1ccccc1OC(F)(F)F,i,i
O=C1CC(c2nc3ccccc3n2Cc2ccccc2F)CN1Cc1ccccc1 (configuration not stated),x,+
COc1nn(C)cc1C(=O)NCC1CCN(Cc2ccccc2SC)CC1,i,i
Cc1cc(=O)n(CC(=O)Nc2cc(C(F)(F)F)ccc2Cl)cn1,i,i
CC(C)n1nccc1-c1nnc(NC(=O)C2CC(=O)N(c3ccc(F)cc3)C2)o1 (configuration not stated),i,i
CCOc1ccc(-n2nnnc2SC(C)C(=O)Nc2ccccc2C)cc1 (configuration not stated),x,i
CC(C)N(Cc1ccccc1)C(=O)C(=O)c1c[nH]c2ccccc12,x,i
Cc1cc(-c2nnc(NC(=O)c3cc4ccccc4o3)o2)nn1C,i,i
Cn1ccc(C(=O)N(CCN2CCOCC2)c2nc3ccccc3s2)n1,i,+
Cc1ccccc1-c1ccc(N2CCC(C(=O)NCc3cccnc3)CC2)nn1,i,i
Cn1cccc1C(O)CNC(=O)Nc1cccc(C(F)(F)F)c1 (configuration not stated),i,i
Cc1nc(NC(=O)c2cccc(Br)c2)sc1C,i,+
COc1ccc(S(=O)(=O)NCC2CCN(C3CCCC3)CC2)cc1,i,i
O=C(Nc1nnc(-c2cccs2)o1)c1cc(Cl)ccc1Cl,x,i
CCOc1ccccc1NC(=O)CCc1c(C)nn(-c2nc(C)cc(=O)[nH]2)c1C,i,i
COc1cc(C(C)=O)ccc1OCC(=O)N1CCN(c2ccc3nncn3n2)CC1,i,+
COC(=O)c1sccc1S(=O)(=O)Nc1cc(Cl)ccc1C,x,i
CCOc1ccc(NC(=O)c2ccc(=O)n(Cc3ccccc3)c2)cc1,i,i
Cc1cc(C)c2sc(NC(=O)c3ccnn3C)nc2c1,i,x
Cc1ccc(C)c(N2C(=O)N(Cc3ccc(Br)cc3F)C3CS(=O)(=O)CC32)c1 (configuration not stated),x,i
SMILES,GIRK2 activator,GluA2 TARP mod
Cc1ccc(C(=O)Nc2ccc(C(=O)NCCNC(=O)c3ccccc3C)cc2)cc1,x,+
CCCCn1c(-c2ccc([N+](=O)[O-])cc2)nc2c(c(=O)c3ccccc3n2C)c1=O,x,+
Cc1ccsc1C(O)CNC(=O)CSCc1ccccc1 (configuration not stated),i,i
O=C(NCCC(O)c1cccs1)C1(c2ccc(Cl)cc2)CCCC1 (configuration not stated),i,+
Cn1nnc2c(N3CCN(CC(=O)Nc4ccc(F)c(Cl)c4)CC3)ncnc21,i,i
CC(C)(C)OC(=O)N1CCN(CCNC(=O)NCc2ccccc2)CC1,i,i
CC1CCCC1OCC(O)CN1CCN(CCO)CC1 (configuration not stated),x,i
CN1C(=O)Cc2cc(NC(=O)/C=C/c3ccccc3)ccc21,i,+
COc1ccc(C(=O)CSc2ccnc3c2c(=O)n(C)c(=O)n3C)cc1,i,i
CCOc1cccc2sc(N(Cc3ccccn3)C(=O)c3nn(C)cc3C)nc12,i,+
Cc1ccc(-c2cc(C(=O)NCc3ccncc3)c3c(C)nn(C4CCS(=O)(=O)C4)c3n2)cc1 (configuration not stated),i,i
CCOc1ccccc1NC(=O)Nc1cccc(N2CCCS2(=O)=O)c1,i,i
CCCN(CCC)S(=O)(=O)c1ccc(C(=O)Nc2ccccc2OC)cc1,x,+
CCCNC(=O)CCCCn1c(=O)c2ccccc2n(CC(=O)Nc2ccccc2Cl)c1=O,i,+
